PubChem BioAssay (EPA / NIEHS)
Calls of active or inactive are those of the source. How the source made its calls: active means hit-call score of the fitted dose curve at least 0.9, where 1 is the maximum; inactive means score below 0.9.

These compounds were tested against Cellular tumor antigen p53 (Homo sapiens) (UniProt P04637) (assay: ATG_p53_CIS: Attagene CIS-FACTORIAL HepG2 Assay for human p53 Transcription Factor (AID 2282994)). Conditions: HepG2 p53 cis-element reporter, Attagene mRNA; actives raise or lower the signal.
Cellular tumor antigen p53 (Homo sapiens), sequence (P04637 whole entry, looked up): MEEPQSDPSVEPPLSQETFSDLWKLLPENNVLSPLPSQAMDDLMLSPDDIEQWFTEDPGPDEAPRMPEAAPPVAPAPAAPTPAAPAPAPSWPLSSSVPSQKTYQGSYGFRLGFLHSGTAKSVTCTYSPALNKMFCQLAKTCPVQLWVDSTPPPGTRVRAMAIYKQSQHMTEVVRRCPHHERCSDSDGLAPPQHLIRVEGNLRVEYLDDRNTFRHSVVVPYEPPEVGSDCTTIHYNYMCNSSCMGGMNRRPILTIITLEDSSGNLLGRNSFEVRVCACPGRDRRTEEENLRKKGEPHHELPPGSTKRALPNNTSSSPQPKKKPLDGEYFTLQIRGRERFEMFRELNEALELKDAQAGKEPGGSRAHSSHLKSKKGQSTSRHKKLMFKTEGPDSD
Procedure: ATG_CIS is a cell-based, multiplexed-readout assay that uses HepG2, a human liver cell line, with measurements taken at 24 hours after chemical dosing in a 24-well plate.ATG_p53_CIS is one of 52 assay component(s) measured or calculated from the ATG_CIS assay. It is designed to make measurements of mRNA induction, a form of inducible reporter, as detected with fluorescence intensity signals by Reverse transcription polymerase chain reaction (RT-PCR) and Capillary electrophoresis technology.Data from the assay component ATG_p53_CIS was analyzed into 1 assay endpoint. This assay endpoint, ATG_p53_CIS, was analyzed with bidirectional fitting relative to DMSO as the negative control and baseline of activity. Using a type of inducible reporter, measures of mRNA for gain or loss-of-signal activity can be used to understand the reporter gene at the transcription factor-level as they relate to the gene TP53. Furthermore, this assay endpoint can be referred to as a primary readout, because this assay has produced multiple assay endpoints where this one serves a reporter gene function. To generalize the intended target to other relatable targets, this assay endpoint is annotated to the dna binding intended target family, where the subfamily is tumor suppressor.
Human liver HepG2 cells are transiently transfected with multiple reporter transcription units (MRTUs) in 6-well plates using FuGene 6 reagent (Roche; 3 ml FuGene/1 mg DNA). The MRTU constructs are regulated by a cis-regulating element (promoter). […] A major difference between the CIS and TRANS system is that in CIS activities of endogenous TFs are measured, whereas the TRANS assay evaluates changes in activities of exogenous, chimeric NR-Gal4 proteins. […] At the end of 24 hour incubation, total RNA was isolated using TriZol reagent (Invitrogen). The isolated RNA is then reverse-transcribed using oligo(dT) primer and Mo-MLV reverse transcriptase (Invitrogen) with DNAse I (Ambion) treatment for 30 min. The one-tenth of the produced cDNA was amplified by PCR using Taq DNA polymerase (Invitrogen) and two reporter sequence-specific primers. The PCR products were fluorescently labeled by primer extension with 6-arboxyfluorescein (6-FAM) 5'-labeled reporter sequence-specific primer (2 min at 95 C, 20 s at 68 C and 10 min at 72 C) and these products were digested with 5U of HpaI (New England Biolabs) for 2h at 37 C. The fragments were purified using Qiaquick PCR columns (Qiagen), analyzed on an ABI 3130xL genetic analyzer (Applied Biosystems) with peak positions identified by using a set of X-rhodamine (ROX)-labeled MapMarker1000 molecular weight standards (BioVentures). The raw capillary electrophoresis data was processed using Attagraph software (Attagene).

outcome, inactive:
CC(=O)OCCC1CCCCC1
COc1cc(C)ccc1C(C)C
C=C(C)CCO
[Cl][Nd]([Cl])[Cl]
O=c1cc[nH]c(=S)[nH]1
CCCCCCCCCCOC(C)=O
CC(=O)c1ccc[nH]1
Cc1cc(O)c(Cl)c(C)c1Cl
COC(=O)c1cc(Cl)ccc1[N+](=O)[O-]
CC(C)c1ccc2c(c1)CC[C@H]1[C@](C)(CN)CCC[C@]21C
CCCCCCOc1cc(C)c(O)c(C)c1C
O=C(Oc1ccccc1)c1ccc2ccccc2c1O
CCOC(=O)CC
CC/C=C\CCOC(=O)CCCCC
O=C(O)c1cc(Cl)cc([N+](=O)[O-])c1Cl
CCC(C)OC(=O)c1ccc(O)cc1 (stereo not given)
CCCCCCCCCCc1ccccc1
Nc1ccc(N=Nc2ccccc2)c(N)n1
C=CC(=O)NC(C)(C)CS(=O)(=O)O
O=Cc1ccc(CO)o1
Nc1nc2ccccc2[nH]1
CCCCCCCCC(=O)OCC
CCCCCCC(O)CO (stereo not given)
[Cl][In]([Cl])[Cl]
Cc1ccc(C(C)(C)C)cc1
C=C[Si](OC(C)=O)(OC(C)=O)OC(C)=O
COC(F)(F)C(F)(C(F)(F)F)C(F)(F)F
Cc1oncc1C(=O)Nc1ccc(C(F)(F)F)cc1
Cc1ccc(N/N=c2\c(=O)cc/c(=N/Nc3ccc(S(=O)(=O)O)cc3)c2=O)c(C)c1
O=C(OCC1CCC2OC2C1)C1CCC2OC2C1 (stereo not given)
COC(=O)/C=C/C(C)=C\C=C\C(C)=C\C=C\C=C(C)\C=C\C=C(C)\C=C\C(=O)O
CCOc1ccc(N)c([N+](=O)[O-])c1
CC1=Nc2ccc3ccccc3c2C1(C)C
CC(=O)[C@@]1(O)CC[C@H]2[C@@H]3C[C@H](C)C4=CC(=O)C=C[C@]4(C)[C@@]3(F)[C@@H](O)C[C@@]21C

AC50, active:
O=C(c1ccc(O)cc1)c1ccc(O)cc1O 100 µM
CN(C)c1ccc(N=Nc2ccccc2C(=O)O)cc1 66.4 µM
O=S(=O)(O)c1ccc2cc(O)c(S(=O)(=O)O)cc2c1 182 µM
Cc1ccc(C(C)c2ccc(C)c(C)c2)cc1C 41.9 µM
C/C=C\C/C=C/CCCCCCCCOC(C)=O 162 µM
CCOC(=O)c1ccccc1C(=C1C=C(Br)C(=O)C(Br)=C1)c1cc(Br)c(O)c(Br)c1 48.3 µM
